From PubChem
Most compounds without a hit are left out; they make up all but 9.3% or so of the library.
SMN2 splice enh: SMN2 splice variant enhancement; AID 1458; 2.8% of 210,000 active; Potency, µM (series often up to 46.1 µM), inactives show at the top dose activity change, positive = activation, most hits filed as activators; HEK293 SMN2-luciferase splicing reporter, luminescence, 30-36 h; also: % of control where 0% means no effect; nearly all actives have a fitted effect of over 55% in size
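HEK293 cells carry an SMN2 […]–luciferase reporter in which exon 7 inclusion puts luciferase in frame. Cells were plated 10-12 h before compound addition, then incubated 30-36 h at 37C. ONE-Glo luminescence was read; sodium butyrate at 4.5 mM final served as control.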
FLuc counter: counter-screen for miR-21 project: firefly luciferase inhibitors or activators; AID 588342; Potency, µM (top dose mostly 57.5 µM), without a hit: at the highest dose activity change, negative = inhibition, most hits filed as inhibitors; P08659; 6.9% of 360,000 active; purified FLuc, Km substrates, luminescence inhibition;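 also: plate controls were vehicle for no effect and reference inhibitor for full effect; nearly all actives have a fitted effect of over 55% in size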
Target sequence (P08659 whole entry, looked up): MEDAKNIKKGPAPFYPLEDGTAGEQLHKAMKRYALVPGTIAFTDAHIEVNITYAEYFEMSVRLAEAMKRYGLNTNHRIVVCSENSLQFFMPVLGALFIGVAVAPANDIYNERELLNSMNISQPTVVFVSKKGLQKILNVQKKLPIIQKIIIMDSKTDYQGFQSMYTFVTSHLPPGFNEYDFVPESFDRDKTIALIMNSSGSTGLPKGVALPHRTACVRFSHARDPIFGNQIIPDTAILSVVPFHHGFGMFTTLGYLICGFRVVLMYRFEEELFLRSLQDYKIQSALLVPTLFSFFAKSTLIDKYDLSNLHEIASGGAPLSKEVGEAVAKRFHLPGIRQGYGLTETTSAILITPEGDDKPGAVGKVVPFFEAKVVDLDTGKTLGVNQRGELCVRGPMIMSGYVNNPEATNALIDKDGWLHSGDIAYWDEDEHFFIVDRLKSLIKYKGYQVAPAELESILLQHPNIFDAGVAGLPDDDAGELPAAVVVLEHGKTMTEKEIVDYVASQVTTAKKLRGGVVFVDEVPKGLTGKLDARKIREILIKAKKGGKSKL
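Biochemical qHTS of compounds, final roughly 60 µM downward over six points, against 10 nM purified firefly luciferase using Km concentrations of substrates (10 uM D-luciferin, 10 uM ATP) in Tris acetate pH 7.5 buffer; luminescence output.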
ELG1 repair inh: inhibitors of ELG1-dependent DNA repair in HEK293T cells; 2.3% of 330,000 active; AID 504467; HEK293T ELG1-luciferase reporter, luminescence, 16 h; DNA damage induced by 5-fluorouridine; Potency, µM (titrated, usually from 46.1 µM), without a hit: at the top dose activity change, negative = inhibition, hits mostly inhibitors; also: % is scaled to controls: 0 for no effect and ±100 for the full control effect; nearly all actives have a fitted effect of over 55% in size
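Cells (2,000 per well) received 5-fluorouridine plus test compound or DMSO and were incubated 16 hr at 37 °C, 5% CO2. Luciferase activity was read by luminescence 30 min after ONE-Glo addition; signal suppression marked inhibition of damage-induced ELG1 function.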
ELG1 genotoxic: genotoxicity induction in ELG1-luciferase HEK293T cells; HEK293T ELG1-luciferase reporter, luminescence, 16 h; 1.3% of 330,000 active; AID 504466; Potency, µM (titrated, usually from 46 µM), inactives show top-dose activity change, positive = activation, usual class: activators; also: % of control where 0% means no effect; nearly all actives have a fitted effect of over 60% in size
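Step 1: seed 2,000 HEK293T ELG1-luciferase cells per well. Step 2: add compound or DMSO, incubate 16 hr at 37 °C. Step 3: ONE-Glo, 30 min at room temperature, read luminescence.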
NPC1 prom act: activates the NPC1 promoter; 2.4% of 320,000 active; Huh7 NPC1 promoter luciferase reporter, 24 h; Potency, µM (doses to about 9.22 µM), without a hit: at the top dose activation, usual class: activators; also: % of control where 0% means no effect; nearly all actives have a fitted effect of over 60% in size
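Stable NPC1-promoter luciferase Huh7 line; cpd (DMSO) 24 h, 37 °C, 5% CO2; Amplite luciferase reagent 10 min RT; luminescence readout. qHTS format.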
Rab9 promoter act: activators of Rab9 promoter | Huh7 Rab9 promoter-luciferase reporter, luminescence, 24 h | Potency, µM (highest dose often 9.22 µM), for inactives: at the top dose activation, negative = inhibition, most hits filed as activators | 2.8% of 320,000 active | AID 485297; also: % of control where 0% means no effect; nearly all actives have a fitted effect of over 60% in size
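Huh7 cells stably carrying Rab9 promoter–luciferase reporter, plated 1500 cells/well, compound added after 2 h and incubated 24 h at 37 °C; luciferase luminescence then read after 10 min with detection reagent.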
Active calls of the source: *; ? = inconclusive; nt = not tested or not shown; [ ] = remark or other dose. Calls follow the shape of the dose curve; as a rule, active = well fitted curve in the direction sought with a large enough effect; inconclusive = small, poorly fitted or top-dose-only effect, or another doubt; inactive = no such curve, though single readings can be large; an effect the other way counts as inactive or inconclusive. Potency is read from the fitted curve at half-maximal effect.

SMILES	SMN2 splice enh	FLuc counter	ELG1 repair inh	ELG1 genotoxic	NPC1 prom act	Rab9 promoter act
O=C(Nc1ccccc1NC(=O)c1c(F)cccc1F)c1c(F)cccc1F	nt	-2%	2%	-2%	1%	-9%
COc1ccc(NC(=O)c2ccc3c(c2)n(C)c(=O)n3C)cc1	?	?	?	?	-5%	-11%
COc1ccc(NC(=O)C(C)N2Cc3ccccc3C2=O)cc1OC (stereo unspecified)	nt	1%	nt	nt	nt	nt
Cc1ccc(C(=O)NCCCc2ccccc2)c(C)c1	13µM*	8.5µM*	?	16µM*	1.4µM*	3.5µM*
CCc1ccc(NC(=O)c2cnn(-c3ccccc3)c2C2CCNCC2)cc1	-4%	-4%	16%	-5%	-5%	6%
COC(=O)c1cc2oc(C)cc2n1CC(=O)Nc1ccc(OC)c(OC)c1	0%	-5%	nt	nt	nt	nt
CC(=O)Oc1ccc2cc(-c3ccccc3)c(=O)oc2c1	nt	2.4µM*	?	?	4µM*	?
COc1ccc(-c2[nH]c(-c3cc(OC)c4c(c3)OCO4)nc2-c2ccccc2)cc1	-9%	-5%	21µM*	-7%	-1%	0%
O=C(Nc1ccccc1Br)C1CCCN(S(=O)(=O)c2cccc3nsnc23)C1 (stereo unspecified)	-8%	-9%	nt	nt	nt	nt
Cn1nnc(NC(=O)c2ccc3ccccc3c2)n1	4%	15µM*	?	17%	12%	27%
COc1ccccc1CNC(=O)CSc1ccsc1[N+](=O)[O-]	80%	?	?	8%	?	3.5µM*
C/C(=N\NC(=O)c1cccs1)c1ccncc1	nt	nt	?	6%	16%	2%
COc1ccc(C2CC(c3ccc4ccccc4c3OC(C)=O)=NN2C(C)=O)cc1 (stereo unspecified)	nt	-1%	?	?	4µM*	4µM*
O=C(CSc1nnc(NC(=O)C2CCC2)s1)NC1CC1	0%	2%	6%	0%	-3%	-8%
COCCn1c(C)cc(C(=O)COC(=O)c2ccc3ncsc3c2)c1C	15%	6.7µM*	?	?	2.8µM*	2.8µM*
O=C(Nc1ccc(N2CCCCCC2)cc1)c1ccc[nH]1	nt	nt	?	?	1.1µM*	0.4µM*
COC(=O)Nc1ccc(S(=O)(=O)N2CCCC(C(=O)Nc3cccc4c3OCCO4)C2)cc1 (stereo unspecified)	25%	1%	21µM*	-6%	-1%	-6%
CO/N=C/c1ccc(Oc2ccc(C)cc2)nc1	-7%	17µM*	?	15%	18%	20%
Cc1c(NC(=O)/C(C#N)=C/c2ccc(-c3cccc(Cl)c3)o2)c(=O)n(-c2ccccc2)n1C	-25%	-14%	?	-14%	-4%	-3%
C=CCNc1nc2c3ccccc3n(C(C)=O)c2s1	-3%	24µM*	?	?	21%	23%
C/C(=C1/C(=O)N(c2ccc([N+](=O)[O-])cc2)N=C1c1ccccc1)N(C)C	-32%	3%	0%	-4%	?	21%
O=C(/C=C1\NC2(CCCC2)Cc2ccccc21)C(=O)N/N=C/c1ccc(O)c(O)c1	nt	-20%	23µM*	-15%	-23%	10%
N#Cc1c(NC(=O)CSc2ncn[nH]2)sc2c1CCCCC2	-74%	7.6µM*	?	-14%	-18%	-25%
O=C(O)c1cc(N/N=C/C(Cl)=C/c2ccccc2)ccc1Cl	0.89µM*	0.11µM*	?	?	?	?
COc1ccc(NC(=O)c2ccc(Oc3ncccn3)cc2)cc1	12%	17µM*	?	?	16%	?
O=C(Nc1ccc(-c2nc3ccccc3o2)c(O)c1)c1cc(Cl)ccc1Cl	5%	?	nt	nt	nt	nt
COc1cc(C=O)ccc1OCCCOc1ccc([N+](=O)[O-])cc1	-67%	0%	-14%	2%	1%	-3%
O=C(NN=C1C2CC3CC(C2)CC1C3)c1ccccc1O	nt	17µM*	-5%	-3%	-8%	-3%
